An excerpt weighted towards active compounds, which were near 0.81% of everything screened.
COUP-TFII inh: blocks human COUP-TFII nuclear receptor. AID 686940. P24468. inhibition, % at 8.6 µM. 370,000 tested, 0.7% active. HEK293T NGFI-A luciferase reporter, luminescence;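 active = inhibition above a per-plate cutoff, mean inhibition of test wells between control levels plus 3 SD, cut at about 38% in these data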;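 note: cells cotransfected with COUP-TFII expression vector driving the NGFI-A reporter; 0% = median of COUP-TF2 test wells and 100% = reporter-only cells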
SRC2 inh: inhibits human steroid receptor coactivator 2; AID 651957; 370,000 tested, 0.17% active; inhibition, % at 9 µM; HEK293 GAL4-SRC2 luciferase reporter, luminescence; Q15596;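 active = inhibition above the mean inhibition of all tested compounds plus 3 SD, set per campaign, cut at about 52% in these data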;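 note: 0% = DMSO treated cells and 100% = cells given Gossypol at 36 µM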
NR5A2 inv ag: NR5A2 inverse agonism in reporter assay; AID 602396; HEK293T StAR-luciferase reporter, LRH-1 transfected, 24 h; 360,000 tested, 0.13% active; O00482; inhibition, % at 3.6 µM;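 active = inhibition above the mean inhibition of all tested compounds plus 3 SD, cut at about 73% in these data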;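 note: 0% = DMSO wells and 100% = reporter-only cells lacking LRH-1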
SRC3 inh: human NCOA3 inhibition; Q9Y6Q9; HEK293 GAL4-SRC3 luciferase reporter, luminescence; inhibition, % at 3.6 µM; 360,000 tested, 0.17% active; AID 588352;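 active = inhibition above a per-campaign cutoff, the mean of all compounds plus 3 SD, cut at about 60% in these data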;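 note: 0% = DMSO-treated cells and 100% = gossypol-treated cells at 36 µM; higher means less SRC3-driven luciferase light from the GAL4 reporter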
SRC1 inh: inhibits human SRC1 coactivator; HEK293 GAL4-SRC1 luciferase reporter, luminescence; inhibition, % at 3.6 µM; 360,000 tested, 0.12% active; AID 588354;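 active = inhibition above the campaign mean plus 3 SD, with each screening campaign given its own cutoff, cut at about 60% in these data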;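 note: 0% = DMSO treated cells and 100% = gossypol at 36 µM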
VP16 Luc counter: counter-screen for COUP-TFII antagonists: inhibitors of VP16; shares compounds with COUP-TFII inh; HEK293 Gal4-VP16 luciferase reporter, luminescence; inhibition, % at 8.5 µM; 2,500 tested, 25% active; AID 687007; in the data active = inhibition above about 13%
NR2F2 inh conf: COUP-TFII (NR2F2) inhibition, confirmation assay; 2,500 tested, 45% active; HEK293 NGFI-A luciferase reporter, luminescence; shares compounds with COUP-TFII inh; inhibition, % at 8.5 µM;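 active = mean inhibition over three repeats above a set limit taken from the earlier primary screen, cut at about 38% in these data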;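 note: 100% = cells given the luciferase reporter alone without the COUP-TF2 vector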
Starred values were filed as active, the others as inactive; . = not tested or not shown; ! = not confirmed by another sample.

SMILES | COUP-TFII inh | SRC2 inh | NR5A2 inv ag | SRC3 inh | SRC1 inh | VP16 Luc counter | NR2F2 inh conf
COc1cc(C(=O)Oc2cccc(Nc3ncnc4ccccc34)c2)cc(OC)c1OC | 61* | -1 | 22 | 21 | 2 | -4 | 49*
COc1ccc(N2CCN(CCNS(=O)(=O)c3c(C(C)C)cc(C(C)C)cc3C(C)C)CC2)cc1 | 13 | 11 | . | . | . | . | .
CCOC(=O)N1CCC(NC(=O)c2ccc3c(c2)N(C)C(=O)/C(=C/c2cccc(OC)c2)S3)CC1 | 40* | 31 | 21 | 12 | 8 | 12 | 53*
Cc1ccc2nc(-c3ccncc3)cc(-c3ccccc3)c2c1 | -16 | -1 | 5 | -6 | 1 | . | .
Clc1ccc(-c2csc3ncnc(NCCN4CCOCC4)c23)cc1 | 31 | 33 | -12 | 35 | 30 | . | .
COC(=O)C1C(=O)C=C(Nc2ccc(F)cc2)CC1c1ccc(OC)cc1 (centres undefined) | -11 | -41 | -43 | -29 | -39 | . | .
Fc1ccc(N=C2NN=C(c3cc(F)ccc3F)CS2)cc1 | -59 | -33 | -30 | -47 | -48 | . | .
Cc1ccc2c(c1)[nH]c1c(N3CCN(Cc4ccccc4)CC3)ncnc12 | 67* | 3 | 23 | 20 | 14 | 0 | 40*
COc1ccc(C(C)=O)cc1CSc1nnc(Nc2ccc(C)cc2)s1 | 42* | 17 | -18 | 19 | 11 | 10 | 21
N#Cc1ccc(-c2ccc(OCC(=O)Nc3cccnc3)cc2)cc1 | 47* | 53* | 37 | -8 | -15 | -4 | 23
Nc1ccc(Oc2ccc(Br)cc2)cc1 | 27 | 12 | 26 | -7 | -17 | . | .
Cc1cccc(OC[C@@H](O)CN2CCC(C(O)(c3ccccc3)c3ccccc3)CC2)c1 | -16 | 7 | . | . | . | . | .
O=C(N[C@@H]1CCCc2c1cnn2-c1ccc(F)cc1F)c1ccccn1 | 38* | . | . | . | . | -7 | 7
CS(=O)(=O)c1ccc(C(=O)N2CCN(Cc3ccccc3)CC2)cc1 | 4 | 18 | -3 | 5 | -10 | . | .
NC(=S)N/N=C/c1ccccc1 | 6 | -20 | 17 | 15 | -9 | . | .
O=C1/C(=C\c2ccccc2)CN(C(=O)CCN2CCCCC2)C/C1=C/c1ccccc1 | 63* | 40 | 74* | 2 | -8 | 64* | 63*
CCNC(=O)CCc1nc(-c2ccc(C(C)C)cc2)no1 | 12 | . | . | . | . | . | .
Cc1ccc2sc(NC(=O)CSc3nc(C)cc(C)c3C#N)nc2c1 | -61 | -32 | -136 | -96 | -120 | . | .
Cc1cn([C@H]2C=C[C@@H](CO)O2)c(=O)[nH]c1=O | 61*! | -15 | -2 | -6 | -8 | -1 | -13
CS(=O)(=O)c1nc(-c2ccc(Br)cc2)cs1 | -9 | . | . | . | . | . | .
Nc1nc2cc3c(cc2cc1C(=O)NCCc1c[nH]c2ccccc12)OCO3 | 66* | 14 | . | . | . | -2 | 52*
c1coc(-c2ccc3nncn3c2)c1 | -5 | -5 | 10 | -22 | 5 | . | .
CC(C)(C)c1ccc(-c2noc(CCC(=O)Nc3cccnc3)n2)cc1 | 78* | 80* | 37 | 41 | 21 | 59* | 77*
O=C1CCC[C@H]2C[C@H](NCc3cccc(Cl)c3)CC[C@]23CCCN13 | 3 | . | . | . | . | . | .
CCCCCn1c(=O)[nH]c2cc(C(=O)N3CCN(Cc4ccc5c(c4)OCO5)CC3)ccc2c1=O | 58* | 14 | 44 | 10 | 15 | 2 | 64*
SMILES | COUP-TFII inh | SRC2 inh | NR5A2 inv ag | SRC3 inh | SRC1 inh | VP16 Luc counter | NR2F2 inh conf
Cc1nnsc1C(=O)N/N=C/c1ccccc1 | -13 | -7 | -18 | 9 | 15 | . | .
COc1cc(C2CC=C(C(=O)O)C(c3ccccc3F)N2S(=O)(=O)c2ccc(C)cc2)cc(OC)c1OC (centres undefined) | 6 | 10 | . | . | . | . | .
CC(C)(C)CCNc1nc(-c2ccccn2)nnc1-c1ccccc1 | 52* | . | . | . | . | 4 | 14
COC(=O)[C@]12C[C@H](CC(=O)NCC34CC5CC(CC(C5)C3)C4)C(=O)N(Cc3cccc4ccccc34)C1=C[C@H](C(C)(C)C)O[C@@H]2C | 16 | 5 | . | . | . | . | .
O=C(Nc1cccc([N+](=O)[O-])c1)c1cc2ccccc2cc1O | 63* | -4 | -37 | -8 | -32 | -135 | 2
CC(=NNC(=S)N1CC2CCC(CC2)C1)c1ccccn1 | -2 | 22 | 49 | 53 | 26 | . | .
O=C(Nc1ccc(Oc2ccccc2)cc1)c1ccc2sc([C@H]3C[C@H](O)[C@@H](CO)O3)nc2c1 | 74* | 28 | 38 | 5 | 32 | -22 | 46*

Bioassay records: PubChem, The Scripps Research Institute Molecular Screening Center
